High-throughput results deposited in PubChem BioAssay by National Center for Advancing Translational Sciences (NCATS).
The list is not random: actives were taken first. Their share in the collection is about 2.1%.
TDP43 rescue – qHTS of TDP-43 Inhibitors | Potency, µM (top dose mostly 46.1 µM), for inactives: top-dose growth rescue (activation), usual class: activators | 410,000 tested, 1.8% active | TDP-43 expressing yeast growth rescue, BacTiter-Glo, 24 h | AID 652104, 2013; also: % of control where 0% means no effect; nearly all actives have a fitted effect of over 50% in size
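In this qHTS, compounds that restore growth of yeast expressing TDP-43 appear as activators. Cells (OD600=0.02, galactose medium, raffinose-pregrown) are incubated with compound 24 hr at 30 deg C and growth is quantified by BacTiter-Glo.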
FUS suppressor – qHTS for Suppressors of FUS Proteinopathy: Primary screen using FUS-linked yeast assay. S. cerevisiae FUS-expressing, growth rescue, OD600, 24 h. Potency, µM (highest dose often 76.6 µM), actives largely listed as activators. 390,000 tested, 0.24% active. AID 1347120, 2019;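 also: plate controls were DMSO vehicle for no effect and reference control for full effect; nearly all actives have a fitted effect of over 55% in size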
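Cultures pregrown in 2.5% raffinose medium are shifted to minimal medium containing 2% galactose to express toxic FUS. Compounds are tested at several concentrations. After 24hr at 30C, growth is quantified at 600 nm absorbance.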
Abeta yeast res – qHTS for compounds that reverse cellular toxicity of Amyloid beta (A-beta) peptide in yeast: Primary Screen; yeast expressing A-beta42, growth rescue, OD600, 48 h; response scale: 0% DMSO, 100% iron-clioquinol control; Potency, µM (top dose mostly 46.1 µM), most hits filed as activators; 410,000 tested, 0.063% active; also: nearly all actives have a fitted effect of over 55% in size
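Yeast A-beta toxicity model in growth medium with pinned compounds, 48 h at 30 C; growth read as absorbance at 600 nm. Normalized to FeCl3/clioquinol equimolar mix (positive) and DMSO (negative).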
aSyn rescue – qHTS of alpha-syn Inhibitors; Yeast expressing alpha-synuclein, growth rescue, BacTiter-Glo, 24 h; Potency, µM (series often up to 46.1 µM), without a hit: at the highest dose growth rescue (activation), most hits filed as activators; 370,000 tested, 0.14% active; also: % of control where 0% means no effect; nearly all actives have a fitted effect of over 65% in size
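Screening used galactose-induced yeast with toxic alpha-synuclein levels, exposed to compound for 24 hr at 30 deg C. Cell growth, read with BacTiter-Glo luminescence, gave the measured signal.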
The depositor's hits bear a star; i = inactive; ? = inconclusive; . = no result shown; [ ] = remark or other dose. Calls follow the shape of the dose curve; as a rule, active = well fitted curve in the direction sought with a large enough effect; inconclusive = small, poorly fitted or top-dose-only effect, or another doubt; inactive = no such curve, though single readings can be large; an effect the other way counts as inactive or inconclusive. Potency is read from the fitted curve at half-maximal effect.

SMILES	TDP43 rescue	FUS suppressor	Abeta yeast res	aSyn rescue
CCOC(=O)c1csc(NC(=O)C2CCCN(S(=O)(=O)c3ccccc3[N+](=O)[O-])C2)n1 (stereo unspecified)	.	i	.	.
CN1C2=N[C@@H](c3ccccc3)CC(=O)N2/C(=C\c2ccccc2)[C@H]1c1ccccc1	.	i	.	.
COc1ccc(S(=O)(=O)Cc2ccc(C(=O)N3CCN(c4cccc(C)c4C)CC3)o2)cc1	25.1µM*	i	i	1.2%
Cc1cc(SCC(=O)OCC(=O)N2CCN(C(=O)c3ccco3)CC2)c(C)cc1Br	7.8%	i	i	11.1%
N#CCCN1CCN(C(=S)c2ccc(-c3ccc(Cl)cc3)o2)CC1	12.6µM*	i	i	7.4%
COc1cc(N(C)C)c(OC)cc1/C=C1\C=Cc2ccccc21	.	.	.	-8.3%
Cc1ccc2[nH]c(=O)c(CN(CCCO)Cc3nnnn3Cc3ccccc3)cc2c1	.	.	.	8.6%
CCOc1ccc(-n2c(SCC(=O)c3ccc4ccccc4c3)nnc2-c2cccc(Cl)c2)cc1	.	i	.	.
Cc1cc(OCc2cc(C(=O)N(C)CCc3cnn(C)c3)no2)cc(C)c1Cl	3.4%	i	i	5.8%
O=C(NCc1ccccc1)N1CCN(Cc2nc3ccccc3c(=O)[nH]2)CC1	.	i	.	.
CCCCc1ccc(Nc2ncnc3nc[nH]c23)cc1	15.8µM*	i	i	0.8%
Cc1ccc(C(=O)Nc2nc(-c3ccccn3)cs2)s1	?	i	?	3.55µM*
COc1ccc(CNC(=S)OC2CCC23CCC(c2ccccc2)CC3)cc1 (stereo unspecified)	.	i	.	.
Fc1ccc(Sc2cc(Cl)c(-c3ccccc3)nn2)cc1	15.8µM*	i	i	-0.9%
CN(C(=O)CCc1nc(-c2ccccc2F)no1)c1ccccc1	-9.0%	i	i	-0.7%
CCOC(=O)[C@@]12CCCC3=C1N(CCC3)C(=O)[C@H]2CC(=O)NCc1ccc(C)o1	.	i	.	.
CC(=O)Nc1cc(-c2ccccc2N(C)C)cn2c(-c3cccc(C(F)(F)F)c3)cnc12	25.1µM*	31.6µM*	i	?
COc1ccc(-c2noc(CSc3nnc(Cc4ccccc4)n3-c3ccc(F)cc3)n2)cc1	35.5µM*	14.1µM*	i	.
Fc1ccccc1CSc1nnc(-c2ccccc2)o1	11.2µM*	i	i	0.0%
CCC[C@H]1[C@@H](OC(=O)NCc2cccc(Cl)c2)CC[C@@]23CCCN2C(=O)CCC[C@@H]13	.	i	.	.
O=S(=O)(c1ccc(CN2CCOCCOCCN(Cc3ccc(S(=O)(=O)C(F)(F)F)cc3)CCOCC2)cc1)C(F)(F)F	.	i	.	.
O=C(NCc1nc2ccccc2[nH]1)C1=C[C@@H](C2CCCCC2)C[C@@H](OCc2ccc(CO)cc2)O1	21.4%	31.6µM*	i	5.0%
COc1ccc(-c2nn(C)c3sc(C(=O)Nc4cc(OC)c(OC)c(OC)c4)cc23)cc1OC	14.2%	?	i	.
COc1ccc(C=O)cc1COc1ccc(F)cc1F	24.7%	i	i	-9.8%
Cc1ccc(C(=O)/C=C/Nc2ccccc2C(N)=O)o1	-4.8%	i	i	11.2µM*
SMILES	TDP43 rescue	FUS suppressor	Abeta yeast res	aSyn rescue
CN(C)CC(=O)N[C@@H]1C[C@@H]2O[C@@H](CO)CC[C@@H]2O[C@@H]1CCc1ccc(-c2ccc(F)cc2)cc1	.	i	.	.
CCC(C)NC(=O)c1ccc(COc2ccccc2Cl)cc1 (stereo unspecified)	?	i	i	3.4%
CC1=C(C(=O)Nc2ccccc2)C(c2cccnc2)n2nc(SCc3ccccc3Cl)nc2N1 (stereo unspecified)	-6.8%	i	i	.
Cc1cccc(OCC(=O)Nc2nc3c(s2)CC(C(C)(C)C)CC3)c1C (stereo unspecified)	-17.1%	i	i	.
COc1ccccc1OCCNS(=O)(=O)c1ccc2oc3ccccc3c2c1	15.8µM*	i	i	?
O=C(/C=C/c1ccc(F)cc1)NC(=S)NNC(=O)c1cnccn1	?	i	i	0.6%
CC(C)CN1C(=O)[C@]2(CC(=O)N(C)C2c2ccccc2)c2cc(-n3cc(CCc4ccccc4)nn3)ccc21 (stereo partly specified)	.	i	.	.
Cc1ccc(OCc2nnc(SCC(=O)c3ccc(-c4ccccc4)cc3)n2Cc2ccco2)cc1	.	i	.	.
Cc1onc(-c2ccccc2)c1-c1ccnc(N)n1	9.8%	i	i	?
Cc1c(C(=O)Nc2nc(-c3ccccn3)cs2)oc2ccccc12	6.31µM*	?	i	-29.2%
O=S1(=O)CCOC[C@H](Cc2ccccc2)N1Cc1ccc(Cl)cc1	15.8µM*	i	i	18.0%
CC(=O)Nc1cccc(-c2nnc(SCC(=O)c3cc([N+](=O)[O-])ccc3Cl)o2)c1	1.4%	12.6µM*	i	0.0%
O=S1(=O)c2ccc(Br)cc2OC[C@@H](c2ccccc2)N1Cc1cn(CCC2OCCCO2)nn1	.	i	.	.
Oc1ccc2ccccc2c1SSc1c(O)ccc2ccccc12	.	.	.	-65.8%
O=C(Cn1nc(-c2ccccc2)c2ccccc21)Oc1ccccc1	.	i	.	.
Cc1ccc(Nc2nc(CSc3nnc(-c4ccc(F)cc4)n3C)cs2)cc1	17.8µM*	.	i	-17.7%
CCc1ccc(-c2nc3cc(NC(=O)c4ccc(C)c(C)c4)ccc3o2)cc1	-26.7%	i	i	.
Cc1noc(NS(=O)(=O)c2ccc(N/C=C/C(=O)c3cccnc3)cc2)c1C	-0.7%	i	i	20µM*
C[C@H]1[C@@H](N(C)Cc2cccs2)CC[C@@]23CCCN2C(=O)CCC[C@@H]13	.	i	.	.
O=[N+]([O-])c1ccc(CSc2nnc(Cc3ccccc3)o2)cc1	?	i	i	13.2%
CCC(=O)Nc1ccc(SC#N)cc1C	11.2µM*	i	i	8.0%
O=C(NCC1CCCO1)c1ccccc1NS(=O)(=O)c1cc([N+](=O)[O-])ccc1Cl (stereo unspecified)	-18.3%	.	i	22.4µM*
Cc1[nH]c2ccc(C(=O)N3CCN(c4cccc(Cl)c4)CC3)cc2c1C	?	?	i	20µM*
O=[N+]([O-])c1cccc(-c2nn(-c3ccccc3)cc2CO)c1	12.6µM*	i	i	5.2%
COc1coc(C(O)CN)cc1=O (stereo unspecified)	0.0%[0.397 µM]	i	i	0.9%
SMILES	TDP43 rescue	FUS suppressor	Abeta yeast res	aSyn rescue
Cc1cccc2cc(CN(Cc3nnnn3Cc3ccco3)C3CCCC3)c3nnnn3c12	7.08µM*	i	i	?
CC(C)(C)NC(=O)C(c1cccc2ccccc12)n1c(=O)c(-c2ccccc2)nc2ccccc21 (stereo unspecified)	35.5µM*	i	i	-12.5%
C[C@H]1[C@@H](OC(=O)NCc2ccc(Cl)c(Cl)c2)CC[C@@]23CCCN2C(=O)CCC[C@@H]13	.	i	.	.
O=C(N/C=N/O)C1=NOC(CNc2ncc(C(F)(F)F)cc2Cl)C1 (stereo unspecified)	15.8µM*	i	i	2.0%
CCN(CC)CCCNC(=O)CSc1nc2cccnc2n1C	.	i	.	.
CN(C(=O)c1ccccc1)C(=O)c1ccccc1	5.6%	i	i	-3.3%
C[C@]1(C(=O)NCCCNc2ncc(C(F)(F)F)cc2Cl)C=C[C@@H](Cc2ccccc2)N1C(=O)c1ccccc1	?	25.1µM*	i	?
O=C1N2CCCc3cccc(c32)C12Nc1ccccc1S2 (stereo unspecified)	20µM*	.	i	?
O=C(CN1C(=O)c2cccnc2Sc2ccccc21)Nc1cc(F)ccc1F	14.8%	i	i	.
O=C1c2ccccc2-c2cc(Br)ccc2NC1O (stereo unspecified)	?	i	i	22.4µM*
Cn1c(SCC(=O)NCc2ccco2)nnc1-c1cccc(NC(=O)c2ccccc2)c1	.	.	.	2.4%
